# Test results reported in PubChem BioAssay.
# Inconclusive results are not listed. Calls of active or inactive are those of the source.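 The calls were made as follows, unless noted: active = RAM network inhibition above 8.4% in each of two replicates, 3 SD over the compound average; inconclusive = above 8.4% inhibition in only one replicate; inactive = 8.4% inhibition or less in each replicate.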
# What was measured:
# [1] = Her2 expression decrease, cell viability multiplex – SKBR3 breast tumor cells, AlphaScreen, ATP viability, primary screen (AID 461;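 active = Her2 level under about 52% in both replicate screens, with viability over 70% of control, limit read from the data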;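 as to Her2 level: lower value means less Her2 protein in the cells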;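 as to viability: percent of carrier control wells set as 100% viability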); settings: SKBR3 Her2 protein level, 18-24 h, measured here: SKBR3 viability, ATP luminescence, at 10 µM
# [2] = target: Receptor tyrosine-protein kinase erbB-2 (Homo sapiens) (UniProt P04626); assay: as above; settings: 18-24 h, at 10 µM, stronger effect = lower value
# Chain of Receptor tyrosine-protein kinase erbB-2 (Homo sapiens) (P04626 whole entry, looked up): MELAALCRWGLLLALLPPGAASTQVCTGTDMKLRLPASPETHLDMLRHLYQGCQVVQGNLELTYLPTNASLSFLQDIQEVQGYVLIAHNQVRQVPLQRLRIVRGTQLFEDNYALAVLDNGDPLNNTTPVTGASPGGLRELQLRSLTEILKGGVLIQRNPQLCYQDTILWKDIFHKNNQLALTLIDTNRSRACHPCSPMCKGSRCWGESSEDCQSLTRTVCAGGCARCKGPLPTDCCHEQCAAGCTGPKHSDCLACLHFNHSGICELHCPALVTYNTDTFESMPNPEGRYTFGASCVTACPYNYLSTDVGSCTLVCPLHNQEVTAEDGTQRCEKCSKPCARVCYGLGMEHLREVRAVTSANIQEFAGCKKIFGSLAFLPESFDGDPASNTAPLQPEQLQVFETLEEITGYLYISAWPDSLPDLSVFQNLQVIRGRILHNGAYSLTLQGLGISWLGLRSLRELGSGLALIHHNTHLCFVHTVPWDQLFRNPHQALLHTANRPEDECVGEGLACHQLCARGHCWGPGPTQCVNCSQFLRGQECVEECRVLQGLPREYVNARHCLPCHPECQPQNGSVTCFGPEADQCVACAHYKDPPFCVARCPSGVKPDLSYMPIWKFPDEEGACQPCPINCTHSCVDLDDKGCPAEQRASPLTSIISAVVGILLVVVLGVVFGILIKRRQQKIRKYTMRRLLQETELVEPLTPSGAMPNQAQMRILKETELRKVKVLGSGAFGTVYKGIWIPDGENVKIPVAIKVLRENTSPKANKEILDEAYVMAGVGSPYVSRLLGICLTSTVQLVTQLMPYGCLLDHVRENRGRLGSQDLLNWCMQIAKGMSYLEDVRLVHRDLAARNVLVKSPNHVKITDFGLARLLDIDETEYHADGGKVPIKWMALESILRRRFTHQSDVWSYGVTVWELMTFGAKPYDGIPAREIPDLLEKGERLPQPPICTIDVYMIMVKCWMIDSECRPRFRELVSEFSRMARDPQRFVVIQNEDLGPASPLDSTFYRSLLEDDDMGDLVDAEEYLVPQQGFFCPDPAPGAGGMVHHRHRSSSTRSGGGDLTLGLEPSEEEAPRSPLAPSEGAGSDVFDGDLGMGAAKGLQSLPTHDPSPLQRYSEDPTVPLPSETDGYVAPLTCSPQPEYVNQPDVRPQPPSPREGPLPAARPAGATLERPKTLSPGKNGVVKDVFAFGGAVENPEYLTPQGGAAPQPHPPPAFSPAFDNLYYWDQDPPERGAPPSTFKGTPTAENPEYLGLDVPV
# [3] = reduced viability of SK-BR-3 breast cancer cells – cell-based, 24 h, human, pilot screen (AID 572;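 active = viability at or below 10% of carrier control in both of two separate runs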;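 also: compound exposure lasted between 18 and 24 h rather than exactly 24 h; 100% = carrier-treated control wells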); settings: SK-BR-3 viability, CellTiter-Glo luminescence, at 10 µM, stronger effect = lower value
# [4] = HUVEC growth inhibition – cell-based, human, primary screen (AID 575;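 active = viability at or below 30% in both replicate assays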;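 also: 100% = median of untreated cell wells with 0.1% DMSO on each plate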); settings: HUVEC proliferation, CellTiter-Glo luminescence, 72 h; at 10 µM; stronger effect = lower value
# [5] = H69AR cell proliferation blockers – human, duplicate replicates, primary screen (AID 580;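 active = viability at or under a set limit in both replicates, limit being median viability minus 3 SD, cut at about 48% in these data, passing the limit was not always enough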;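 also: 100% = mean luminescence of untreated wells and 0% = no signal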); settings: H69AR lung tumor cells viability, ATP luminescence, 72 h; at 10 µM; stronger effect = lower value
# [6] = MRP1 drug-resistance reversers in H69AR cells – cell-based, doxorubicin co-treatment, pilot screen (AID 601;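 active = viability loss from added drug above about 55%, and viability with drug at most 40%, in both replicates, limit read from the data, passing the limit was not always enough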); settings: CellTiter-Glo, 72 h, at 10 µM; for differential viability (reversal): stronger effect = higher value
# [7] = yeast transport mutant growth inhibition pilot in 384-well plates, post-Golgi transport modulator project (AID 636; in the data active = inhibition above about 31%); settings: absorbance 615 nm, about 18 h, stronger effect = higher value
# [8] = growth suppression of yeast trafficking mutant, preliminary HTS, modulators of trafficking downstream of Golgi apparatus project, 1536-format plate, OD 615 nm (AID 637; in the data active = inhibition above about 30%); settings: yeast transport mutant growth, absorbance 615 nm, 18 h; stronger effect = higher value
# [9] = S. cerevisiae growth inhibition in permissive medium (OD615), pilot counter-assay for S. cerevisiae lifespan shortening project, permissive growth control (AID 705;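 active = growth inhibition above 25% in both replicates, a cutoff set 3 SD above the mean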); settings: OD615, 24 h, at 10 µM, stronger effect = higher value
# [10] = S. cerevisiae growth inhibition in restrictive medium, OD615, pilot screen, restrictive growth control, yeast lifespan reduction project (AID 706;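 active = growth inhibition above a set limit, 3 SD over mean compound inhibition, in both replicates, cut at about 43% in these data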;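 also: modified DeaD lifespan yeast strain shifted to restrictive glucose medium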); settings: OD615, 48 h, at 10 µM, stronger effect = higher value
# [11] = doxorubicin toxicity protection in MRP-1 cells – H69AR cells, CellTiter-Glo, duplicate, MRP-1 activator project, pilot screen (AID 807;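 active = viability increase at or above a cutoff of the median across tested compounds plus 3 SD, cut at about 8.5% in these data, passing the limit was not always enough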;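 also: compound pretreatment 18-22 h then 72 h combined with doxorubicin; 0% = doxorubicin alone and 100% = vehicle without doxorubicin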); settings: H69AR viability with doxorubicin, CellTiter-Glo luminescence; at 10 µM; stronger effect = higher value
# [12] = viability of HCT116 without oncogenic beta-catenin – human colon tumor cells, pilot screen (AID 823;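 active = cell viability at or below a set limit in both duplicate runs, the limit being the all-compound median minus 4 SD, cut at about 23% in these data, passing the limit was not always enough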;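 also: 0% = wells killed by 20 µM Hyamine and 100% = untreated DMSO cell wells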); settings: HCT116 beta-catenin knockout viability, CellTiter-Glo, 60 h; at 10 µM; stronger effect = lower value
# [13] = viability of PTEN-null HCT116 cells – cell-based, HCT116 clonal line, CellTiter-Glo, pilot screen (AID 824;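 active = viability at or below 27.92% in each of two runs, the all-compound median minus 4 SD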;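 also: 0% = 20 µM Hyamine control and 100% = vehicle cell control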); settings: HCT116 PTEN-deleted viability, 60 h, at 10 µM, stronger effect = lower value
# [14] = RAM pathway blockade in budding yeast – dse1pr::URA3 reporter, 5-FOA selection, pilot screen (AID 869;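 active = inhibition over a set limit, the all-compound mean plus 3 SD, in both replicate runs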;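 also: 0% = DMSO wells with no growth and 100% = 10 µM 1-NA-PP1 with full growth; RAM network block rescues cells from 5-FOA so hits raise OD615 growth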); settings: S. cerevisiae dse1pr::URA3 5-FOA growth, OD615, 2 d; at 10 µM; stronger effect = higher value; strain carries analog-sensitive mutant Cbk1 kinase
# [15] = RAM signaling pathway blockade in yeast – S. cerevisiae, Pdr1DBD-CYC8 efflux-inhibited sensitized strain, primary screen (AID 1298);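 also: 0% = DMSO untreated cells without growth and 100% = 10 µM 1-NA-PP1 full growth; higher means more yeast growth rescued from 5-FOA killing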; settings: S. cerevisiae cbk1-as DSE1-URA3 strain, 5-FOA growth OD615, 2 d; at 50 µM; stronger effect = higher value
# [16] = H69AR cells + 2 uM doxorubicin, measured here: viability with 2 uM doxorubicin, stronger effect = lower value
# [17] = H69AR cells, compound alone cytotoxicity
SMILES,viability [1] [%],Her2 level [2],viability [3],viability [4],viability [5],differential viability (reversal) ([6]; H69AR cells + 2 uM doxorubicin),"viability [6, 16] [%]","viability [6, 17] [%]",inhibition [7],inhibition [8],growth inhibition [9],growth inhibition [10],viability increase [11],viability [12],viability [13],inhibition [14],RAM network inhibition [15]
COc1ccc(S(=O)(=O)N2Cc3ccccc3CC2C(=O)Nc2ccc(O)cc2)cc1OC (stereo not drawn),91,106% (inactive),91% (inactive),76.3% (inactive),77.4% (inactive),1.23% (inactive),76.2,77.4,-4.27% (inactive),-0.83% (inactive),-18.6% (inactive),-18.4% (inactive),-4.42% (inactive),96.6% (inactive),87.5% (inactive),1.39% (inactive),11.6% (inactive)
Cn1c(C(=O)NCCCN2CCN(c3ccc(F)cc3)CC2)cc2c(=O)n(C)c3ccccc3c21,81,90% (inactive),81% (inactive),65.7% (inactive),84.1% (inactive),4.36% (inactive),79.8,84.1,-3.07% (inactive),0% (inactive),-6.23% (inactive),7.21% (inactive),-5.3% (inactive),67.8% (inactive),70.1% (inactive),-0.495% (inactive),1.71% (inactive)
C=CCOc1ccc(/C(CC)=N/O)c(OC)c1,93.5,104% (inactive),93.5% (inactive),70.4% (inactive),101% (inactive),10.5% (inactive),90.9,101,-1.82% (inactive),0.5% (inactive),-19.1% (inactive),-11.4% (inactive),-0.09% (inactive),96.7% (inactive),105% (inactive),0.56% (inactive),-0.68% (inactive)
CC(=O)OCCNc1cc(N2CCN(C)CC2)c2noc3c2c1C(=O)c1ccccc1-3,83,102% (inactive),83% (inactive),68.9% (inactive),66.9% (inactive),-8.49% (inactive),75.4,66.9,-1.54% (inactive),3.33% (inactive),-7.97% (inactive),-9.2% (inactive),-6.89% (inactive),76.8% (inactive),73% (inactive),8.66% (active),12.4% (inactive)
Cc1cc(C)cc(N(CC(=O)NC2CCC(C)CC2)S(=O)(=O)c2c(C)noc2C)c1 (stereo not drawn),104,101% (inactive),104% (inactive),94% (inactive),88.1% (inactive),4.2% (inactive),83.8,88.1,-3.59% (inactive),-5.67% (inactive),-23.2% (inactive),-18.5% (inactive),-1.82% (inactive),97.5% (inactive),94.9% (inactive),2.36% (inactive),11.3% (inactive)
COc1ccccc1N(CC(=O)NCc1ccccn1)S(C)(=O)=O,126,105% (inactive),126% (inactive),89.2% (inactive),95.7% (inactive),4.02% (inactive),91.6,95.7,-1.3% (inactive),-1.17% (inactive),-1.19% (inactive),-24.7% (inactive),-3.02% (inactive),97.3% (inactive),91.5% (inactive),0.815% (inactive),4.8% (inactive)
CCOc1ccc(Cn2nnc(C(=O)NCc3ccc(OC)cc3)c2N)cc1,95,102% (inactive),95% (inactive),74.3% (inactive),89.5% (inactive),-2.11% (inactive),91.6,89.5,-4.67% (inactive),-4.33% (inactive),-3.91% (inactive),-6.16% (inactive),-0.43% (inactive),95.8% (inactive),94.8% (inactive),2.19% (inactive),4.7% (inactive)
CN1CCN(Cc2nc3c(c(=O)n(C)c(=O)n3C)n2Cc2ccccc2Cl)CC1,80.5,97.5% (inactive),80.5% (inactive),86.5% (inactive),86.9% (inactive),7.12% (inactive),79.8,86.9,-5.07% (inactive),-2.17% (inactive),-5.17% (inactive),-14.4% (inactive),-2.56% (inactive),91.8% (inactive),91.3% (inactive),1.5% (inactive),4.45% (inactive)
Cc1ccc(-n2ncc3c(N4CCCC(C)C4)ncnc32)c(C)c1 (stereo not drawn),104,78.5% (inactive),104% (inactive),60.2% (inactive),61.6% (inactive),38.2% (inactive),23.4,61.6,-5.07% (inactive),8% (inactive),-2.59% (inactive),10% (inactive),-8.5% (inactive),80.5% (inactive),80.4% (inactive),0.12% (inactive),2.4% (inactive)
